Assay results from PubChem BioAssay (Tox21).
Values without a mark were called inactive. Results filed as inconclusive are left out. Entries that show only a call come without a potency. Calls of active or inactive are those of the source. Unless noted, calls follow the shape of the full dose curve.

How the values were obtained:
[1] = Nuclear factor erythroid 2-related factor 2/antioxidant responsive element (Nrf2/ARE) small molecule agonists: qHTS cell viability counter screen in human keratinocytes (AID 1919968; active = well fitted curve in the direction sought with a large enough effect in the repeat runs; an effect the other way counts as inactive or inconclusive; also: nearly all actives have a fitted effect of over 55% in size)
Outline: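 Stably transfected HaCaT (KeratinoSens), 1,500/well. Test agents in DMSO were applied for 23 h, 37 C/5% CO2. CellTiter-Fluor was incubated 1 h before the fluorescence read.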

[2] = Nuclear factor erythroid 2-related factor 2/antioxidant responsive element (Nrf2/ARE) small molecule agonists: luciferase reporter gene qHTS assay in human keratinocytes (AID 1919969); also: nearly all actives have a fitted effect of over 35% in size; also: potency is read from the fitted curve at half-maximal effect
[3] = target: Gonadotropin-releasing hormone receptor (Homo sapiens) (UniProt P30968); assay: Human gonadotropin-releasing hormone receptor (GnRHR) small molecule agonists, calcium flux assay in GnRHR-HEK293 cells (AID 1920063); also: nearly all actives have a fitted effect of over 35% in size; also: potency is read from the fitted curve at half-maximal effect
Outline: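 Stable human GnRHR HEK293 line. 18 h plating, then calcium dye for 1 h at 37 C. Agonist-mode compound addition from DMSO stocks; fluorescence monitored 3 min.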

[4] = target: KiSS-1 receptor (Homo sapiens) (UniProt Q969F8); assay: Human kisspeptin (KISS1R) small molecule agonists, calcium flux assay in KISS1R-HEK293 cells (AID 1920064; active = well fitted curve in the direction sought with a large enough effect in the repeat runs; an effect the other way counts as inactive or inconclusive)
Outline: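 After overnight (18 h) culture at 37 C/5% CO2, human KISS1R-HEK293 cells received calcium dye for 1 h, then test compound; emission at 540 nm (excitation 480 nm) was tracked for 3 min.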

[5] = G protein-coupled receptor (GPCR) small molecule agonists, calcium flux assay: HEK293 wild type cell line counter screen (AID 1920065)
Outline: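 Following 18 h incubation at 37 C/5% CO2, plates got calcium dye for 1 h; compounds, ATP or DMSO were then pinned in and fluorescence followed kinetically (480/540 nm).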

[6] = p53 small molecule agonists, cell-based qHTS assay with rat liver microsomes: qHTS cell viability counter screen (AID 1963580); also: nearly all actives have a fitted effect of over 45% in size
Outline: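 Luminescent ATP readout (CellTiter-Glo, 30 min at room temperature) reports viability of p53RE-bla HCT-116 cells after 16 h at 37 C with test compounds under metabolic activation by rat liver microsomes and NADPH at 0.5 mg/mL final each.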

[7] = p53 small molecule agonists, cell-based qHTS assay (AID 1963582; active = well fitted activation curve with a large enough effect in the signal ratio in the repeat runs, not every such curve was filed as active; the % refers to the signal ratio)
Outline: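 Measured: fluorescence from cleaved LiveBLAzer substrate. System: p53RE-bla cells, 16 h compound treatment at 37 C, 2 h substrate step at room temperature.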

[8] = target: 5-hydroxytryptamine receptor 2A (Homo sapiens) (UniProt P28223); assay: 5-hydroxytryptamine receptor 2A (HTR2A) small molecule antagonists, cell-based qHTS assay (AID 1963586); also: nearly all actives have a fitted effect of over 45% in size
Outline: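 CHO cells stably expressing human HTR2A were plated for 18 h at 37 C, then loaded with calcium dye for 1 h. Compounds were preincubated 5 min at room temperature before DOI (4 nM solution) was added. Kinetic fluorescence was read for 3 min.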

[9] = target: 5-hydroxytryptamine receptor 2A (Homo sapiens) (UniProt P28223); assay: 5-hydroxytryptamine receptor 2A (HTR2A) small molecule agonists, cell-based qHTS assay (AID 1963587); also: nearly all actives have a fitted effect of over 30% in size
Outline: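 HTR2A-CHO cells, plated 18 h at 37 C/5% CO2, dye-loaded 1 h at 37 C; compounds in DMSO added by pin tool (agonist mode). Intracellular calcium flux read as kinetic fluorescence on FDSS over 2 min at 1 s intervals.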

[10] = target: Muscarinic acetylcholine receptor M1 (Homo sapiens) (UniProt P11229); assay: Cholinergic receptor muscarinic 1 (CHRM1) small molecule agonists, cell-based qHTS assay (AID 1963589); also: nearly all actives have a fitted effect of over 35% in size
Outline: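 Kinetic fluorescence (1 s intervals) of calcium-sensitive dye in human M1 CHO cells after compound addition; cells pre-incubated 18 h at 37 C/5% CO2 and dye-loaded 1 h.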

[11] = cAMP Responsive Elements (CRE) small molecule agonists, cell-based qHTS assay (AID 1963590)
Outline: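 Test agents in DMSO were incubated 3 h at 37 C/5% CO2 with CRE-bla HEK 293T cells seeded 18 h earlier; LiveBLAzer B/G FRET substrate was added and read after 2 h at room temperature.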

[12] = cAMP Responsive Elements (CRE) small molecule antagonists, cell-based qHTS assay (AID 1963591; active = well fitted inhibition curve with a large enough effect in the signal ratio in the repeat runs, not every such curve was filed as active; the % refers to the signal ratio)
Outline: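 Reporter line CRE-bla HEK 293T in dialyzed-FBS DMEM; cells preincubated 18 h, treated 3 h with compound plus NKH477 (0.25 uM final); LiveBLAzer FRET, 2 h RT.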

[13] = target: D(2) dopamine receptor (Homo sapiens) (UniProt P14416); assay: Dopamine D2 receptor (DRD2) small molecule agonists, cell-based qHTS assay (AID 1963594); also: nearly all actives have a fitted effect of over 35% in size
Outline: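 HEK293 cells stably expressing DRD2 were cultured 24 h at 37 C, then given Ro20-1724 (0.1 mM final) and compounds for 10 min at room temperature. NKH477 (200nM) was then added for 30 min. cAMP was read by HTRF.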

[14] = p53 small molecule agonists, cell-based qHTS assay with human liver microsomes: qHTS cell viability counter screen (AID 1963579); also: nearly all actives have a fitted effect of over 45% in size
Outline: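 p53RE-bla cells, 4,000/well, dosed 5 hours after plating, with human liver microsomes (0.5 mg/mL final) plus NADPH (0.5 mg/mL final), 16 hours at 37 C. Viability read as CellTiter-Glo luminescence after 30 min at room temperature.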

[15] = p53 small molecule agonists, cell-based qHTS assay: qHTS cell viability counter screen (AID 1963581); also: nearly all actives have a fitted effect of over 45% in size
Outline: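 qHTS counter screen: 16 h compound exposure at 37 C of p53RE-bla HCT-116 cells (4,000 per well, seeded 5 h prior), cell viability by ATP luminescence.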

[16] = target: Beta-2 adrenergic receptor (Homo sapiens) (UniProt P07550); assay: Adrenergic beta2 receptor (ADRB2) small molecule antagonists, cell-based qHTS assay (AID 1963592); also: series mostly up to about 92 µM; nearly all actives have a fitted effect of over 50% in size
Outline: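 Assay format: CHO-ADRB2 cells, 18-20hr seeding at 37C/5% CO2, then compound plus 1nM isoproterenol agonist mix for 0.5hr RT. Homogeneous time-resolved fluorescence cAMP detection after 1hr, expressed as 665/615 nm ratio.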

[17] = target: Beta-2 adrenergic receptor (Homo sapiens) (UniProt P07550); assay: Adrenergic beta2 receptor (ADRB2) small molecule agonists, cell-based qHTS assay (AID 1963593);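 also: CHO cells stably overexpressing human ADRB2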
Outline: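 CHO cells stably over-expressing ADRB2 were plated overnight at 37C, then dosed with compounds plus a stimulation mix containing 100uM IBMX and 25uM Ro-20-1724 for 0.5hr at room temperature. cAMP was measured by HTRF competition, 1hr.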

[18] = target: D(2) dopamine receptor (Homo sapiens) (UniProt P14416); assay: Dopamine D2 receptor (DRD2) small molecule antagonists, cell-based qHTS assay (AID 1963595; active = well fitted inhibition curve with a large enough effect in the signal ratio in the repeat runs, with a control signal flat; the % refers to the signal ratio; also: potency is read from the fitted curve at half-maximal effect)
Outline: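 In this cell-based antagonist screen, compounds act for 10 min at room temperature before a 30 min challenge with 12 nM quinpirole and 200 nM NKH477. cAMP is quantified by HTRF competition in DRD2-HEK293 cells containing 0.1 mM Ro20-1724.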

[19] = p53 small molecule agonists, cell-based qHTS assay with rat liver microsomes (AID 1963578)
Outline: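 p53RE-bla cells, 4,000/well, pre-incubated 5 h, then given compounds plus rat liver microsomes (0.5 mg/mL final) and NADPH (0.5 mg/mL final). Incubation 16 h at 37 C; beta-lactamase reporter read by LiveBLAzer fluorescence after 2 h at room temperature.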

[20] = target: Muscarinic acetylcholine receptor M1 (Homo sapiens) (UniProt P11229); assay: Cholinergic receptor muscarinic 1 (CHRM1) small molecule antagonists, cell-based qHTS assay (AID 1963588); also: nearly all actives have a fitted effect of over 40% in size
Outline: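 Compounds were tested at 15 concentrations in three independent runs. Dye-loaded CHRM1-CHO cells were exposed 5 min at room temperature before stimulation by acetylcholine added at 50nM. Intracellular calcium was read kinetically on FDSS for 3 min.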

Sequence of D(2) dopamine receptor (Homo sapiens) (P14416 whole entry, looked up): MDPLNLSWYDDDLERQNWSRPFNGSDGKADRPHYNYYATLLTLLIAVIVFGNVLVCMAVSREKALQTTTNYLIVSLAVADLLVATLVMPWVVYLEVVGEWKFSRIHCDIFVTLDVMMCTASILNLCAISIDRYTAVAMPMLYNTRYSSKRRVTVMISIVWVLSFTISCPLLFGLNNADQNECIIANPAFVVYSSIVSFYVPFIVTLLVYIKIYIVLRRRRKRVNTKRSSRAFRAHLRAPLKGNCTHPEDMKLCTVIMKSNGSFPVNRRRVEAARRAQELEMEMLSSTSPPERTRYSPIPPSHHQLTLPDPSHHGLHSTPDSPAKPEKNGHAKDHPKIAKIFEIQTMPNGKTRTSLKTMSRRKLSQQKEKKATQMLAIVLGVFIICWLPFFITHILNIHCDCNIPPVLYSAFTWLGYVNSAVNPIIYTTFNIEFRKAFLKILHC
Sequence of Gonadotropin-releasing hormone receptor (Homo sapiens) (P30968 whole entry, looked up): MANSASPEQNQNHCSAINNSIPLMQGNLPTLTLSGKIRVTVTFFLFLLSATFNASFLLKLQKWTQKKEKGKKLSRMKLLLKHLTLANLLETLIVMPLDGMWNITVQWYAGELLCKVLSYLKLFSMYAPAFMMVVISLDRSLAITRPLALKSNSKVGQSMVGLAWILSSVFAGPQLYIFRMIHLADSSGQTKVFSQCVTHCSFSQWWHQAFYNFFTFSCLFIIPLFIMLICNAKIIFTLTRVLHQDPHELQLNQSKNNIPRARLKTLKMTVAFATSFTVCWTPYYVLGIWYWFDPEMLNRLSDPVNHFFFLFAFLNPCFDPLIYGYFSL
Sequence of Beta-2 adrenergic receptor (Homo sapiens) (P07550 whole entry, looked up): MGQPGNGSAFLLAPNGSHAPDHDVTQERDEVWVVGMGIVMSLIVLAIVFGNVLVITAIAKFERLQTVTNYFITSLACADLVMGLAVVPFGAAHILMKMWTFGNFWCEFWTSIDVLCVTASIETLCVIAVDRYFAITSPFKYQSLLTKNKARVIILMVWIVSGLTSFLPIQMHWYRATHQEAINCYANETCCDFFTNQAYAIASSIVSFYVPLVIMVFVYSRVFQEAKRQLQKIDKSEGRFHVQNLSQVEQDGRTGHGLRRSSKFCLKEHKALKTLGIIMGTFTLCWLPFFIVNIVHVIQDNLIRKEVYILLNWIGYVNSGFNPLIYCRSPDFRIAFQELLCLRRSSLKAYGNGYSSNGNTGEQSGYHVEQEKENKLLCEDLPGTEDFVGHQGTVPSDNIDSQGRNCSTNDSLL
Sequence of KiSS-1 receptor (Homo sapiens) (Q969F8 whole entry, looked up): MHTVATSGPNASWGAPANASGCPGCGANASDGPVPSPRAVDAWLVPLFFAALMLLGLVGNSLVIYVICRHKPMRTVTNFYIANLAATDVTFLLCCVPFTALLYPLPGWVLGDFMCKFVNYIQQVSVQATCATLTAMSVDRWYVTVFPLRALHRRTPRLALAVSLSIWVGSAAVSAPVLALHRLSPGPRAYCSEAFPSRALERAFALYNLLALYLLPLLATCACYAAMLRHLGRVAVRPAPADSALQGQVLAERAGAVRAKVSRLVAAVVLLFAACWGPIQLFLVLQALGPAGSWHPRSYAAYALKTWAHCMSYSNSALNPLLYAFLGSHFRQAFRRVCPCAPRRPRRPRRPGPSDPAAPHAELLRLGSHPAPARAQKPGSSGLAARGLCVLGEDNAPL
Sequence of 5-hydroxytryptamine receptor 2A (Homo sapiens) (P28223 whole entry, looked up): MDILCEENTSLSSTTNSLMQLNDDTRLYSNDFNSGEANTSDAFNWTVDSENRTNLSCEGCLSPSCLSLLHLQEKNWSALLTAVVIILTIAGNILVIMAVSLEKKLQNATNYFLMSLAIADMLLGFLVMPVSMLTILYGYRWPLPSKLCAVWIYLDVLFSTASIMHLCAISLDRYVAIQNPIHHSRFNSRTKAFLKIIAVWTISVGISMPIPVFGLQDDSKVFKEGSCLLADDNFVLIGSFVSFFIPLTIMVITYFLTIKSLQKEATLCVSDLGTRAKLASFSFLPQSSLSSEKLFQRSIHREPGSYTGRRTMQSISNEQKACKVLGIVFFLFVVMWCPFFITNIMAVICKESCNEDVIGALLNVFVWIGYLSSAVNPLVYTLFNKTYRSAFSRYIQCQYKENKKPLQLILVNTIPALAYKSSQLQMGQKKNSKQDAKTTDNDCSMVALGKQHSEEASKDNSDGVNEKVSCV
Sequence of Muscarinic acetylcholine receptor M1 (Homo sapiens) (P11229 whole entry, looked up): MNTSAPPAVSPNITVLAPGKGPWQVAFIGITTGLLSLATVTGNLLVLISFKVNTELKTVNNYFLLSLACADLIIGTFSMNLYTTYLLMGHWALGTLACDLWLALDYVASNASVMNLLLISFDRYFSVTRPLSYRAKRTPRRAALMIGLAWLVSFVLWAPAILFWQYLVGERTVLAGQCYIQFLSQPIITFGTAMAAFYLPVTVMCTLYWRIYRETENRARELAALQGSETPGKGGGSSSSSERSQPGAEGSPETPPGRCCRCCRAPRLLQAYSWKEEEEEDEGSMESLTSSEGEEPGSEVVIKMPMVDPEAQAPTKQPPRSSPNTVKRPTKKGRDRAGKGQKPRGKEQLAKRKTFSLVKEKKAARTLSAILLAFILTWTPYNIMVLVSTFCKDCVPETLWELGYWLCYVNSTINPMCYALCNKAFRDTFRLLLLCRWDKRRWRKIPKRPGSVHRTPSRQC

Compound	Potency [1]	Potency [2]	Potency [3]	Potency [4]	Potency [5]	Potency [6]	Potency [7]	Potency [8]	Potency [9]	Potency [10]	Potency [11]	Potency [12]	Potency [13]	Potency [14]	Potency [15]	Potency [16]	Potency [17]	Potency [18]	Potency [19]	Potency [20]
CCOc1ccc(O)cc1	inactive	inactive	inactive	inactive	inactive	inactive	inactive	inactive	inactive	inactive	inactive	inactive	inactive							
O=C(OCCc1ccccc1)c1ccccc1	inactive	27.3 µM (active)	inactive	inactive	inactive		inactive	inactive	inactive	inactive			inactive	inactive	inactive	inactive	inactive	inactive		
CC1(C)C(=O)NC(=O)N1CO	inactive	inactive	inactive	inactive	inactive	inactive	inactive	inactive	inactive	inactive	inactive	inactive	inactive	inactive	inactive	inactive	inactive	inactive	inactive	inactive
O=C[C@@H](O)[C@H](O)[C@H](O)CO	inactive	inactive	inactive	inactive	inactive	inactive	inactive		inactive	inactive	inactive	inactive	inactive	inactive	inactive	inactive	inactive	inactive		inactive
CCc1c(C)[nH]c2c1C(=O)C(CN1CCOCC1)CC2 (stereo not given)	inactive	inactive	inactive	inactive	inactive	inactive	inactive		inactive	inactive	inactive	inactive	inactive	inactive	inactive			0.75 µM (active)		
CCCc1ccccc1O	inactive	inactive	inactive	inactive	inactive	inactive	inactive	inactive	inactive	inactive	inactive	inactive	inactive	inactive	inactive	inactive	inactive	inactive		inactive
Nc1nnc(-c2ccc([N+](=O)[O-])o2)o1	inactive	61.1 µM (active)	inactive	inactive	inactive	inactive	inactive	inactive	inactive	inactive	inactive	inactive	inactive	inactive	inactive	inactive	inactive		inactive	inactive
c1ccc(C[n+]2cccc3ccccc32)cc1	inactive	inactive	inactive	inactive	inactive	inactive	inactive	inactive	inactive		inactive	inactive	inactive	inactive		inactive				inactive
Cc1cc(C)c(C)c(C)c1	inactive	inactive	inactive	inactive	inactive	inactive	inactive	inactive	inactive	inactive		inactive	inactive	inactive	inactive	inactive		inactive		inactive
CN1CCN(C(=O)C2CCCCC2)CC1	inactive	inactive	inactive	inactive	inactive	inactive	inactive	inactive	inactive	inactive		inactive	inactive	inactive	inactive	inactive	inactive	inactive	inactive	inactive
C[C@@H]1C[C@H]2[C@@H]3CCC4=CC(=O)C=C[C@]4(C)[C@@]3(Cl)[C@@H](O)C[C@]2(C)[C@@]1(OC(=O)c1ccco1)C(=O)CCl	inactive	inactive	inactive	inactive	inactive	inactive	inactive	inactive	inactive	inactive		inactive	inactive	inactive	inactive			inactive	inactive	inactive
CC(C)c1ccccc1N	inactive	inactive	inactive	inactive	inactive	inactive	inactive		inactive	inactive	inactive		inactive	inactive	inactive	inactive	inactive	inactive	inactive	inactive
C=C(C)C(=O)OCCOC1CC2CC1C1C=CCC21 (stereo not given)	inactive	inactive	inactive	inactive	inactive	inactive	inactive		inactive	inactive	inactive			inactive	inactive	inactive	inactive	inactive	inactive	inactive
C[N+](C)(C)CCOC(N)=O	inactive	inactive	2.39 µM (active)	inactive	inactive	inactive	inactive				inactive	inactive	inactive	inactive	inactive	inactive	inactive	inactive	inactive	
CC(S)C(C)S (stereo not given)	inactive	inactive	inactive	inactive	inactive	inactive	inactive	inactive	inactive		inactive	inactive	inactive	inactive	inactive		inactive		inactive	inactive
